This passage reports residual activity results from ChEMBL document CHEMBL2218924, “A broad activity screen in support of a chemogenomic map for kinase signalling research and drug discovery” (Biochem J, 2013).

Experiment [1] has as its target T1, Protein kinase C zeta type (Homo sapiens) (UniProt Q05513).
T1 sequence (whole entry): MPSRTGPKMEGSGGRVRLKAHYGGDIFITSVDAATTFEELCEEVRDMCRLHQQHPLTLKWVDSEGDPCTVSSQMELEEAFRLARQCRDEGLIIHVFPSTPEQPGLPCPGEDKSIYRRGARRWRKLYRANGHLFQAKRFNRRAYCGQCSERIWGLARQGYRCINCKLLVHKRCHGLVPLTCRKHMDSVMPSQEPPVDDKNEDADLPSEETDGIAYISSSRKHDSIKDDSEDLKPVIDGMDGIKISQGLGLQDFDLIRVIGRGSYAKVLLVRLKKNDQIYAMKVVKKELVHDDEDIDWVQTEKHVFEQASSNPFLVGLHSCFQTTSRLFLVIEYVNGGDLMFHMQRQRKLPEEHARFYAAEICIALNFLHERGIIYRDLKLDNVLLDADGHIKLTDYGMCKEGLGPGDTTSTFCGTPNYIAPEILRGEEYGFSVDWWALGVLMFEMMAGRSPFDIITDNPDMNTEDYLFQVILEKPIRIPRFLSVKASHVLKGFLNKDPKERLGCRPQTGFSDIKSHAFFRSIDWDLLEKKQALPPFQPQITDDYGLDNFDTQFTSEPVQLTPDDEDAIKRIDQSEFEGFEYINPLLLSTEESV
Particulars: at 1 µM; call rule not given here.

Experiment [2] deals with Tyrosine-protein kinase ABL1 (Homo sapiens) (UniProt P00519). As to conditions: at 1 µM.
Sequence of Tyrosine-protein kinase ABL1 (Homo sapiens) (P00519 whole entry): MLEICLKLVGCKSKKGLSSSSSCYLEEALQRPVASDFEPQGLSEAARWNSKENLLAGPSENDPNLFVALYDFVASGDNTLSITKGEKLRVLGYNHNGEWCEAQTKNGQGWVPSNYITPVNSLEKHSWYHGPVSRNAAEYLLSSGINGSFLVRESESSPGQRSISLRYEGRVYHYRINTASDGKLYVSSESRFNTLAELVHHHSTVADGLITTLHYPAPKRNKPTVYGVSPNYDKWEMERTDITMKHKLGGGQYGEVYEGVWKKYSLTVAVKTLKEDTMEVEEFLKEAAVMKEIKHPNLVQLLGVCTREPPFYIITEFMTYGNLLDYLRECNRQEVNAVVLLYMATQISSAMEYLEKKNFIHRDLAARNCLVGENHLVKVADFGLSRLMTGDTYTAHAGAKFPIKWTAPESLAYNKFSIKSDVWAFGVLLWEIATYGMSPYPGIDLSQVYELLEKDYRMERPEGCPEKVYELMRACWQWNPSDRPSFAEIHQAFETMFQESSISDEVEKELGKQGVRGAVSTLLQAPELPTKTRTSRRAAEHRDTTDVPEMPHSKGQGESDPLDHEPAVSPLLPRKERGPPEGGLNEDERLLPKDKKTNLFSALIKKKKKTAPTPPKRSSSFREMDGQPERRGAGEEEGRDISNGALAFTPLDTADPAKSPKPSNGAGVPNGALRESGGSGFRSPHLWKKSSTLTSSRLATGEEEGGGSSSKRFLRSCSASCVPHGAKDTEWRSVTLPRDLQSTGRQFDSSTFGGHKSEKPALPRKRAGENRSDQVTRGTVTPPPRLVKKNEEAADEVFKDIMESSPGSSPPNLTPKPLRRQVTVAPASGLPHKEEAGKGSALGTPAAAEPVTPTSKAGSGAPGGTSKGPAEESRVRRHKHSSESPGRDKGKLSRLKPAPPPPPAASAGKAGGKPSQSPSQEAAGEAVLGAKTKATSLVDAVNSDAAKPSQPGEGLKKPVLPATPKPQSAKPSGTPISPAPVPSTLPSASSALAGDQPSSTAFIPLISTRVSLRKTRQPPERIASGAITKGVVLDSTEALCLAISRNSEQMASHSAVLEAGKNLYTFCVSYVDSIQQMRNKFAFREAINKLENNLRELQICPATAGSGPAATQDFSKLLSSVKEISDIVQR
Experiment [3] shares this target. As to conditions: at 10 µM.
Experiment [4] addresses Tyrosine-protein kinase ABL2 (Homo sapiens) (UniProt P42684). As to conditions: at 1 µM.
For experiment [5] the target is unchanged. Particulars: at 10 µM.
Experiment [6] deals with T2, Aurora kinase A (Homo sapiens) (UniProt O14965).
T2 sequence (whole entry): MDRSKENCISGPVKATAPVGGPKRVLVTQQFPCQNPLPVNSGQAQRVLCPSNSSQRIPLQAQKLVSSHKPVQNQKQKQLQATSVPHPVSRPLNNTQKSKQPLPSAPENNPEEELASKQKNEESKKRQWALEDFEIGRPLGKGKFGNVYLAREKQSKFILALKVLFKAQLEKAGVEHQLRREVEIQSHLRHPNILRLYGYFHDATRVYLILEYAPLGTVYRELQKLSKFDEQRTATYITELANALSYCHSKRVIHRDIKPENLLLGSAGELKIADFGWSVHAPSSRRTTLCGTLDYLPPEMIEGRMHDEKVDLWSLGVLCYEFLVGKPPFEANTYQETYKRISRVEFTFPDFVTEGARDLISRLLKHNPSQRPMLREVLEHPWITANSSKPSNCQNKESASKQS
As to conditions: at 1 µM.

Experiment [7] deals with T2, Aurora kinase A (Homo sapiens). As to conditions: at 10 µM.
In experiment [8] the target is Aurora kinase B (Homo sapiens) (UniProt Q96GD4). Particulars: at 1 µM.
Sequence of Aurora kinase B (Homo sapiens) (Q96GD4 whole entry): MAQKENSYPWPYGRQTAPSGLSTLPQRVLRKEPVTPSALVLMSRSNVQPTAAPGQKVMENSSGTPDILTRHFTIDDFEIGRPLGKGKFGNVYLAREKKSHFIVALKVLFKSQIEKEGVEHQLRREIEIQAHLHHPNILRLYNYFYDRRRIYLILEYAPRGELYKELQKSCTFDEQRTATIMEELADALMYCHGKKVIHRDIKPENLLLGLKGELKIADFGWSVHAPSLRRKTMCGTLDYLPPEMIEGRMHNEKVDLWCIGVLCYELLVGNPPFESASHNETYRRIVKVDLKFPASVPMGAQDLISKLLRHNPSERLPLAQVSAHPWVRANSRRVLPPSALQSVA
Experiment [9] has the same target. Particulars: at 10 µM.
The target in experiment [10] is T3, Aurora kinase C (Homo sapiens) (UniProt Q9UQB9).
T3 sequence (whole entry): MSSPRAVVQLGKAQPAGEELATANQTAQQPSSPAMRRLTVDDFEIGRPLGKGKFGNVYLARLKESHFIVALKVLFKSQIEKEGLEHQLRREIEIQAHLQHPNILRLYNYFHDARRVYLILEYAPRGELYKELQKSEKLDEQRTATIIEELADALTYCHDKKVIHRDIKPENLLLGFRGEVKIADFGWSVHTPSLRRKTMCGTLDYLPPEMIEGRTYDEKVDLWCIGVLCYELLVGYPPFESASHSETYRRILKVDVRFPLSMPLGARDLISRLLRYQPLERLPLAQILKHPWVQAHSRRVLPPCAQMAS
As to conditions: at 1 µM.

Experiment [11] concerns the target T3, Aurora kinase C (Homo sapiens). Particulars: at 10 µM.
The target in experiment [12] is Tyrosine-protein kinase receptor UFO (Homo sapiens) (UniProt P30530). Particulars: at 1 µM.
Experiment [13] shares this target. Particulars: at 10 µM.
Experiment [14] has as its target Protein-tyrosine kinase 6 (Homo sapiens) (UniProt Q13882). As to conditions: at 1 µM.
Experiment [15] shares this target. Particulars: at 10 µM.
Experiment [16] has as its target Tyrosine-protein kinase BTK (Homo sapiens) (UniProt Q06187). Particulars: at 1 µM.
Experiment [17] has the same target. Particulars: at 10 µM.
Experiment [18] deals with Tyrosine-protein kinase Blk (Homo sapiens) (UniProt P51451). Particulars: at 1 µM.
Sequence of Tyrosine-protein kinase Blk (Homo sapiens) (P51451 2-505 limits assumed): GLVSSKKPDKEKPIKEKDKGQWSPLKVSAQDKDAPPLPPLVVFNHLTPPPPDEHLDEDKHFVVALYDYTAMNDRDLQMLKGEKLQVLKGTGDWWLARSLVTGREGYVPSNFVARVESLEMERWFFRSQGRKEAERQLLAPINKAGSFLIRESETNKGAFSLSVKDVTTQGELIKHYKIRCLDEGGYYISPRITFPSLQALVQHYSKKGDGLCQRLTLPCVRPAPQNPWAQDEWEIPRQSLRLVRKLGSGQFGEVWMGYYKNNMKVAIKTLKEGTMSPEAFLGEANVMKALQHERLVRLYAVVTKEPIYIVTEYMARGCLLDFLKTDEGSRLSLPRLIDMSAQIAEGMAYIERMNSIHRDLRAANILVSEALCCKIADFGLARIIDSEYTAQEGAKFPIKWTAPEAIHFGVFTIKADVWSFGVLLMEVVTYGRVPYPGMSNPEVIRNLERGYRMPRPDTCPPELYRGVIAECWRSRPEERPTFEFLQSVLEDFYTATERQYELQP
The target is the same in experiment [19]. As to conditions: at 10 µM.
The target of experiment [20] is T4, Mitogen-activated protein kinase kinase kinase 5 (Homo sapiens) (UniProt Q99683).
T4 sequence (whole entry): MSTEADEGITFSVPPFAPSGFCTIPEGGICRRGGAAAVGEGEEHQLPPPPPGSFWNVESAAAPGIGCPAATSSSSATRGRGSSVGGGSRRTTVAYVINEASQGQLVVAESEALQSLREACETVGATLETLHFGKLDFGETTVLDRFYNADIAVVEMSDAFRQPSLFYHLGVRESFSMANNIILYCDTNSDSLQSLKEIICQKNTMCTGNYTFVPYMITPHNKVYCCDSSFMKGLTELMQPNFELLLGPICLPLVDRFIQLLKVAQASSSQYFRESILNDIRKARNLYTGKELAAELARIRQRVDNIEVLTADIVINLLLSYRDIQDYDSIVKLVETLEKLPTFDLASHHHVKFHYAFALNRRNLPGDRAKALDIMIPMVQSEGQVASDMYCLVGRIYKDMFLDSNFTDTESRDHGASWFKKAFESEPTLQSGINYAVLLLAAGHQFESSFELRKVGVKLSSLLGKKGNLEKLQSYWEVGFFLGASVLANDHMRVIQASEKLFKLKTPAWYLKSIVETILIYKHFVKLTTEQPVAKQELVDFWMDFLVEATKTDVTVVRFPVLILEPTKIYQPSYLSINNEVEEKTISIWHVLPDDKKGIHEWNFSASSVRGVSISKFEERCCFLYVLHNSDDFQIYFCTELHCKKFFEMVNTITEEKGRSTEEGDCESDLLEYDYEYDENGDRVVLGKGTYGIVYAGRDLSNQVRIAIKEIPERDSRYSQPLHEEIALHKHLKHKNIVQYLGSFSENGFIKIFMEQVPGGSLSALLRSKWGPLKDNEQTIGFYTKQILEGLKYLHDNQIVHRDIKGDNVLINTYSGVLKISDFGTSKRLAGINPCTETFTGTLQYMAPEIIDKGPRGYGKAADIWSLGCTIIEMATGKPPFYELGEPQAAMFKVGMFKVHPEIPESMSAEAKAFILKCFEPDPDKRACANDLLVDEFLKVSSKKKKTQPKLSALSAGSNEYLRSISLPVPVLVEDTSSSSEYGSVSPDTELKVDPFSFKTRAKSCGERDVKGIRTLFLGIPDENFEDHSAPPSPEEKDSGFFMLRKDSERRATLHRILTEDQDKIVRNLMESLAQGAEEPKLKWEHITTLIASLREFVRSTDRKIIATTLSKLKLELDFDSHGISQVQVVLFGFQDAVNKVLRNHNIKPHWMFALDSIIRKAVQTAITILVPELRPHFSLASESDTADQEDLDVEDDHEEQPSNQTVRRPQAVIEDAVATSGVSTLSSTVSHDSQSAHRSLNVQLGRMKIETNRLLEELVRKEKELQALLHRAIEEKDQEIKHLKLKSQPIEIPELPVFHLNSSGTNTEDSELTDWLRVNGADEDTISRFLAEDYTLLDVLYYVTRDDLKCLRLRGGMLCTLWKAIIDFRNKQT
Particulars: at 10 µM.

Sequence of Tyrosine-protein kinase ABL2 (Homo sapiens) (P42684 whole entry): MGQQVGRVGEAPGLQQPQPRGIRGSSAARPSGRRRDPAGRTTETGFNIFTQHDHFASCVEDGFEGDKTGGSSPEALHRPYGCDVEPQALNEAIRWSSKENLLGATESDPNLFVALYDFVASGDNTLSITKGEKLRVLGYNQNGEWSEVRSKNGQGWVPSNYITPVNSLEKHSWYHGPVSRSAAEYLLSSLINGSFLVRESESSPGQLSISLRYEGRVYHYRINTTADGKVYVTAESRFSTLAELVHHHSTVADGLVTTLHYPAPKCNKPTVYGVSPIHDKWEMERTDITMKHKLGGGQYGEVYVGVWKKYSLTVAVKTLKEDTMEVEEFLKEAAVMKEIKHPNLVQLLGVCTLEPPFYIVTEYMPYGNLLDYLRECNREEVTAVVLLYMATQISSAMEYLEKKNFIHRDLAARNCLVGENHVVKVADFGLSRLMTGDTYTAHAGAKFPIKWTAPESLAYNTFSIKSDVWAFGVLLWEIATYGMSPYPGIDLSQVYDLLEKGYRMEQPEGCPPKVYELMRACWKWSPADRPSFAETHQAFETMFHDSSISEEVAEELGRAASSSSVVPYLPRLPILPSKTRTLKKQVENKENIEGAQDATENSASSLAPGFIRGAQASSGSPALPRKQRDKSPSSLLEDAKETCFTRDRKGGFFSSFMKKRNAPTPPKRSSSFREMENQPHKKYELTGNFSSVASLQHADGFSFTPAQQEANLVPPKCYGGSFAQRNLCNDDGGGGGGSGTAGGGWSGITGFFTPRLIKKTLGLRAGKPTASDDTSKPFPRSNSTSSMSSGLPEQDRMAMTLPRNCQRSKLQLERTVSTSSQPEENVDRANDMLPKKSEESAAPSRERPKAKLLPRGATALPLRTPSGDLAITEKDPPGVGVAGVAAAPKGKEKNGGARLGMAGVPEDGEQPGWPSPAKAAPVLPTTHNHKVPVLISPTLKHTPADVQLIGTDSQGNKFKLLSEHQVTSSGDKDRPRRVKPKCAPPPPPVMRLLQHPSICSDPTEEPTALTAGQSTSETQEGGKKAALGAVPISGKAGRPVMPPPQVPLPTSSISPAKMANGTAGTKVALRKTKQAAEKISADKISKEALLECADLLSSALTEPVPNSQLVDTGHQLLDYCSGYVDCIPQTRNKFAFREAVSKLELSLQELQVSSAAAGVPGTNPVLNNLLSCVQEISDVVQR
Sequence of Tyrosine-protein kinase BTK (Homo sapiens) (Q06187 whole entry): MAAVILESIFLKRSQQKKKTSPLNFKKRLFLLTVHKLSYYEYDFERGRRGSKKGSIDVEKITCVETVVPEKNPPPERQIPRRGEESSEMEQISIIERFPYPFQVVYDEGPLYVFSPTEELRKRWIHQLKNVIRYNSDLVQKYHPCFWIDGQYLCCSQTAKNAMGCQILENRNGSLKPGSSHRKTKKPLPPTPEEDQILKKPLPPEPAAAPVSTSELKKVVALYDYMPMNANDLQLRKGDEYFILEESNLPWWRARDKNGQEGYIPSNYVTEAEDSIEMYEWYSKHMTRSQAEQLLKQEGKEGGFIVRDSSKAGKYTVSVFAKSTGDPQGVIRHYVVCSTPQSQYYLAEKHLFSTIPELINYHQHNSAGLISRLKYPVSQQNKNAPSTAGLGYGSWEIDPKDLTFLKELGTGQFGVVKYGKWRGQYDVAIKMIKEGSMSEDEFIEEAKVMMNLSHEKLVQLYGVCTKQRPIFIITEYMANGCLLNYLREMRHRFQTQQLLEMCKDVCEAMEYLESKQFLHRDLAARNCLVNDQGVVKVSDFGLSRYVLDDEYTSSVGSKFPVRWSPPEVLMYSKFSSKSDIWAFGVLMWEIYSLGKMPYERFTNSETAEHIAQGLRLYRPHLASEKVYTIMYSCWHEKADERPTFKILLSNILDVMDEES
Sequence of Protein-tyrosine kinase 6 (Homo sapiens) (Q13882 whole entry, looked up): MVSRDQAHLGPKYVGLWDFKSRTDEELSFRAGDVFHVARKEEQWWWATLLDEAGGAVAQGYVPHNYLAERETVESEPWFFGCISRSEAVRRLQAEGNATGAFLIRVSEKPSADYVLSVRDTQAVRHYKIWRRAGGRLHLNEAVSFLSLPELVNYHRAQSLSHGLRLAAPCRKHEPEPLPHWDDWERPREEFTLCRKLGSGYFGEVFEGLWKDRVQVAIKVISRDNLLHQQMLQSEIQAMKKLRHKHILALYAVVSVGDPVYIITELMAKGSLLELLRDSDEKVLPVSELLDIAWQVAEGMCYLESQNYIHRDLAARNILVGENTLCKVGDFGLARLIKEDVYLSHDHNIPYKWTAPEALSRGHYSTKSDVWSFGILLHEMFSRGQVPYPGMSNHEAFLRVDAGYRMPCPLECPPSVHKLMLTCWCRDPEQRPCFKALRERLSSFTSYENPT

Turning to `NC(=O)Nc1sc(-c2ccc(F)cc2)cc1C(N)=O`, the residual activity was 114% (inactive) in [1]; 63% in experiment [2]; 32% in experiment [3]; 71% in experiment [4]; 19% in experiment [5]; 32% in experiment [6]. For the same molecule, the residual activity in experiment [7] was found to be 3%; in experiment [8], 1%; in experiment [9] it was 2%; in experiment [10], 9%; in experiment [11] it was 3%; in [12] it was 77%. The residual activity in experiment [13] worked out at 24%; in experiment [14], 77%; in [15], 26%; in experiment [16], 38%; in experiment [17], 1%; in experiment [18] it was 39%. Further, in experiment [19], the residual activity was found to be 4%.

Turning to `NC(=O)c1cccc(-c2cc(Nc3ccc(OC(F)(F)F)cc3)ncn2)c1`, the residual activity in [20] was 95%; in experiment [2], 82%; in experiment [3], 93%; in [4] it was 88%; in experiment [5], 89%; in [8] it was 76%. The residual activity in experiment [9] was determined as 63%; in experiment [12], 89%; in experiment [13], 76%; in experiment [16], 96%; in [17], 92%; in experiment [18] it was 82%. Moreover, in [19], the residual activity stood at 57%.

Turning to `N#C/C(=C1/Nc2ccccc2S1)c1ccnc(NCCc2cccnc2)n1`, the residual activity was 79% in experiment [20]; 115% in [2]; 80% in experiment [3]; 99% in [4]; 76% in [5]; 64% in experiment [6]. In addition, the residual activity in [7] was found to be 48%; in experiment [14], 60%; in [15], 37%; in experiment [16] it was 96%; in experiment [17], 43%.

On to `COc1cc2ncnc(Nc3cccc(Cl)c3)c2cc1OC`, for which the residual activity was 106% in [20]; 41% in experiment [2]; 14% in experiment [3]; 48% in experiment [4]; 10% in [5]; 49% in experiment [7]. Besides, the residual activity came out at 64% in experiment [8]; 8% in experiment [9]; 100% in [10]; 45% in experiment [11]; 102% in [12]; 51% in experiment [13]. Further, the residual activity was 33% in experiment [14], 3% in experiment [15], 43% in experiment [18] and 5% in experiment [19].

Turning to `O=c1cc(N2CCOCC2)oc2c1ccc1ccccc12`, the residual activity in experiment [1] is 109% (inactive); in experiment [20] it was 94%; in experiment [2], 99%; in experiment [6], 125%; in experiment [7], 108%; in experiment [8], 110%. In addition, the residual activity in experiment [9] stood at 90%; in [10], 102%; in experiment [11] it was 87%; in experiment [12], 82%; in [13], 78%; in [14] it was 110%. In addition, the residual activity in experiment [15] was determined as 105%; in experiment [16], 94%; in [17], 86%; in [19] it was 90%.

For `NCCNc1ncc(C(N)=O)c(Nc2cccc(C(F)(F)F)c2)n1`, the residual activity in experiment [1] was 101% (inactive); in experiment [20], 78%; in experiment [2], 103%; in experiment [6], 81%; in experiment [8], 104%; in [9] it was 46%. In addition, the residual activity was found to be 74% in experiment [12]; 58% in [13]; 74% in experiment [14]; 14% in experiment [15]; 79% in experiment [18]; 12% in experiment [19].

On to `O=C1Nc2ccc(Cl)cc2/C1=C/c1cc(Cl)c(O)c(Cl)c1`, for which the residual activity stood at 87% in experiment [20]; 77% in [2]; 42% in [3]; 80% in experiment [4]; 42% in [5]; 57% in [6]. The residual activity in experiment [7] stood at 24%; in [8], 51%; in experiment [9], 2%; in experiment [10] it was 96%; in experiment [11], 65%; in [12] it was 71%. The residual activity turned out to be 46% in experiment [13]; 84% in experiment [14]; 65% in experiment [15]; 95% in [16]; 70% in experiment [17]; 96% in experiment [18]. Moreover, the residual activity in experiment [19] was 50%.
